Inconclusive results are not listed. Active and inactive are the calls of the source. The calls were made as follows, unless noted: active = hit-call score of the fitted dose curve at least 0.9, where 1 is the maximum; inactive = score below 0.9.
Legend:
[1] = tested on: Brachyury (BRA) Protein Expression, Deisenroth Lab, TBXT (gene 6862); assay: CCTE_Deisenroth_DEVTOX-GLR_legacy_Bra: (Legacy) CCTE's DevTox GLR-Endo Assay Evaluation of Brachyury (BRA) Protein Expression, Deisenroth Lab (AID 2284329)
Procedure, shortened: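 High-content imaging of fixed RUES2-GLR cells after a 48-hour differentiation with two compound exposures yields percent cells whose Bra signal exceeds pluripotent control median by 5x BMAD; values are baseline-corrected to DMSO.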

[2] = CCTE_Deisenroth_DEVTOX-GLR_legacy_CellCount: (Legacy) Viability Assessment in CCTE's DevTox GLR-Endo Assay, Deisenroth Lab (AID 2284331); settings: actives raise or lower the signal
Procedure, shortened: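 Seed RUES2-GLR 24 h; differentiate 48 h, dosing at 0 and 24 h; fix, stain nuclei; image 5 fields/well; count nuclei. Conc. 1 nM - 200 uM, single technical replicate, n=4 experiments; bidirectional fit vs 0.2% DMSO.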

[3] = tested on: SRY-box transcription factor 17 (SOX17) Protein Expression, Deisenroth Lab, SOX17 (gene 64321); assay: CCTE_Deisenroth_DEVTOX-GLR_legacy_Sox17: (Legacy) CCTE's DevTox GLR-Endo Assay Evaluation of SRY-box transcription factor 17 (SOX17) Protein Expression, Deisenroth Lab (AID 2284341); settings: actives raise or lower the signal
Procedure, shortened: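 Using the RUES2-GLR line, compounds are tested as 10-point series during 48-h defined-media differentiation. Sox17 reporter fluorescence per cell determines positivity; endpoint is percentage positive, analysed bidirectionally versus DMSO baseline.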

[4] = tested on: SRY-box transcription factor 2 (SOX2) Protein Expression, Deisenroth Lab, SOX2 (gene 6657); assay: CCTE_Deisenroth_DEVTOX-GLR_legacy_Sox2: (Legacy) CCTE's DevTox GLR-Endo Assay Evaluation of SRY-box transcription factor 2 (SOX2) Protein Expression, Deisenroth Lab (AID 2284346)
Procedure, shortened: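 Two exposures, 24 h apart, during 48 h defined-media differentiation of seeded RUES2-GLR cells; nuclei-stained cells imaged. Sox2 positivity called at 5x BMAD above endoderm control median, DMSO median subtracted.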

[5] = tested on: SRY-box transcription factor 2 (SOX2) Protein Expression, Deisenroth Lab, SOX2 (gene 6657); assay: CCTE_Deisenroth_DEVTOX-GLR_Endo_SOX2: CCTE's DevTox GLR-Endo Assay Evaluation of SRY-box transcription factor 2 (SOX2) Protein Expression, Deisenroth Lab (AID 2284412; active = hit-call score of the fitted dose curve at least 0.9, where 1 is the maximum)
Procedure, shortened: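 Endpoint is percent SOX2-positive cells (SOX2+ count/total cells) minus 0.2% DMSO control, from high-content imaging of fixed, nuclear-stained RUES2-GLR cells. Dosing twice at 24 h intervals over 48 h differentiation, 1 nM–200 uM in 10 points.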

[6] = tested on: SRY-box transcription factor 17 (SOX17) Protein Expression, Deisenroth Lab, SOX17 (gene 64321); assay: CCTE_Deisenroth_DEVTOX-GLR_Endo_SOX17: CCTE's DevTox GLR-Endo Assay Evaluation of SRY-box transcription factor 17 (SOX17) Protein Expression, Deisenroth Lab (AID 2284413)
Procedure, shortened: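 Fluorescent microscopy of a SOX17 reporter in RUES2-GLR pluripotent cells scored endoderm differentiation after 48 h and two 24-h-spaced exposures. Values are percent change in SOX17+ population against 0.2% DMSO, n=4 experimental replicates.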

[7] = tested on: Brachyury (BRA) Protein Expression, TBXT (gene 6862); assay: CCTE_Deisenroth_DEVTOX-GLR_Endo_BRA: CCTE's DevTox GLR-Endo Assay Evaluation of Brachyury (BRA) Protein Expression, Deisenroth Lab (AID 2284417)
Procedure, shortened: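 Percent BRA+ (mesoderm) RUES2-GLR cells after 48 h differentiation with two exposures, 1 nM - 200 uM; 0.2% DMSO control subtracted.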

[8] = CCTE_Deisenroth_DEVTOX-GLR_Endo_CellCount: Viability Assessment in CCTE's DevTox GLR-Endo Assay, Deisenroth Lab (AID 2284420)
Procedure, shortened: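 Nuclei counted by fluorescence microscopy as a surrogate for cell number, expressed as percent change relative to 0.2% DMSO control. Human RUES2-GLR cells, 48 h differentiation, dosed twice; 1 nM - 200 uM series.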

[9] = tested on: SRY-box transcription factor 17 (SOX17) Protein Expression, Deisenroth Lab, SOX17 (gene 64321); assay: CCTE_Deisenroth_DEVTOX-GLR_Pluri_SOX17: CCTE's DevTox GLR-Pluri Assay Evaluation of SRY-box transcription factor 17 (SOX17) Protein Expression, Deisenroth Lab (AID 2284427; active = hit-call score of the fitted dose curve at least 0.9, where 1 is the maximum)
Procedure, shortened: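 Readout: percent SOX17+ cells (SOX17+ count/cell count) by high-content imaging of an inducible fluorescent reporter, corrected for 0.2% DMSO solvent control. RUES2-GLR cells, 48 h differentiation, dosed twice at 24 h intervals, 1 nM - 200 uM.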

[10] = tested on: SRY-box transcription factor 2 (SOX2) Protein Expression, Deisenroth Lab, SOX2 (gene 6657); assay: CCTE_Deisenroth_DEVTOX-GLR_Pluri_SOX2: CCTE's DevTox GLR-Pluri Assay Evaluation of SRY-box transcription factor 2 (SOX2) Protein Expression, Deisenroth Lab (AID 2284428)
Procedure, shortened: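 RUES2-GLR (human pluripotent), 48 h post-dosing, 2 exposures q24h, 1 nM–200 uM 10-pt. Fixed, nuclear dye, high-content imaging 5 fields/well. Endpoint: % SOX2+ cells (SOX2+/total count) vs 0.2% DMSO; n≥4.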

[11] = tested on: Brachyury (BRA) Protein Expression, Deisenroth Lab, TBXT (gene 6862); assay: CCTE_Deisenroth_DEVTOX-GLR_Pluri_BRA: CCTE's DevTox GLR-Pluri Assay Evaluation of Brachyury (BRA) Protein Expression, Deisenroth Lab (AID 2284429; active = hit-call score of the fitted dose curve at least 0.9, where 1 is the maximum)
Procedure, shortened: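 Mesoderm readout after 48 h differentiation of human RUES2-GLR cells, dosed twice (24-h intervals) at 1 nM - 200 uM. BRA+ frequency from fluorescence imaging of fixed, nuclear-stained cells, DMSO-corrected.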

[12] = CCTE_Deisenroth_DEVTOX-GLR_Pluri_CellCount: Viability Assessment in CCTE's DevTox GLR-Pluri Assay Evaluation of Total Cell Counts, Deisenroth Lab (AID 2284430)
Procedure, shortened: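 Cytotoxicity readout: fluorescent nuclei counts by high-content imaging, expressed as percent change relative to 0.2% DMSO. Human RUES2-GLR pluripotent line differentiated 48 h, dosed twice at 24-h intervals across 1 nM - 200 uM (10 points).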

[13] = target: Estrogen receptor (Homo sapiens) (UniProt P03372); assay: CCTE_Deisenroth_AIME_96WELL_LUC_Active: CCTE's 96-well Estrogen Receptor Transactivation Assay with AIME metabolic competence (ERTA luciferase; metabolism positive), Deisenroth Lab (AID 2284023; active = hit-call score of the fitted dose curve at least 0.9, where 1 is the maximum)
Procedure, shortened: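 Metabolism-positive mode: induced rat hepatic S9 in alginate microspheres conditions test solutions (0.002 - 200 uM, 10 points) for 2 hours. VM7Luc4E2 ER luciferase reporter cells then exposed 24 h; positive-direction fit against 17beta-estradiol, n=4 typical.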

[14] = target: Estrogen receptor (Homo sapiens) (UniProt P03372); assay: CCTE_Deisenroth_AIME_96WELL_LUC_Inactive: CCTE's 96-well Estrogen Receptor Transactivation Assay without AIME metabolic competence (ERTA luciferase; metabolism negative), Deisenroth Lab (AID 2284025; active = hit-call score of the fitted dose curve at least 0.9, where 1 is the maximum)
Procedure, shortened: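 Metabolism-negative arm: chemicals (0.002–200 uM, 10 points) incubated 2 h with alginate-water microspheres, then medium moved onto VM7Luc4E2 cells for 24 h luciferase read-out. Positive direction vs 17beta-estradiol; n≥4 experiments.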

Chain of Estrogen receptor (Homo sapiens) (P03372 whole entry, looked up): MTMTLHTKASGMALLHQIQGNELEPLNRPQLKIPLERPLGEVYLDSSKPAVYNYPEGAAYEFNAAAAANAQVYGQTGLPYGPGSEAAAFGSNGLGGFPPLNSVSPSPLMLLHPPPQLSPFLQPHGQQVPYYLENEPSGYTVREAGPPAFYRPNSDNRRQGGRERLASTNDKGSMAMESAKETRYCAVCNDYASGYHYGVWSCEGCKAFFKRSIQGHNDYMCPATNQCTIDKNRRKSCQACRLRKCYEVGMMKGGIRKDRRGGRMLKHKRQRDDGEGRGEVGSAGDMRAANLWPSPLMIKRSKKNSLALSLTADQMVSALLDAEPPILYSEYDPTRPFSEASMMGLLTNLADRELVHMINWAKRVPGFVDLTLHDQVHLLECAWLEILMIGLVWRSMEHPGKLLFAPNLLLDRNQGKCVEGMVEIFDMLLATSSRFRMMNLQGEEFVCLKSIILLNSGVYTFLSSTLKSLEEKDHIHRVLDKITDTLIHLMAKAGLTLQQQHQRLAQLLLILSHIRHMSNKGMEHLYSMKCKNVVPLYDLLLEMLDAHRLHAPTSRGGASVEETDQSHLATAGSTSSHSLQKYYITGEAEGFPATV

Structure (SMILES) | AC50 [1] | AC50 [2] | AC50 [3] | AC50 [4] | AC50 [5] | AC50 [6] | AC50 [7] | AC50 [8] | outcome [9] | AC50 [10] | AC50 [11] | AC50 [12] | AC50 [13] | AC50 [14]
c1cc(-c2cnn3cc(-c4ccc(OCCN5CCCCC5)cc4)cnc23)ccn1 | 20 µM (active) | 20 µM (active) | 24.6 µM (active) | 5.11 µM (active) | 30.1 µM (active) | 24.1 µM (active) | 1.44 µM (active) | 20 µM (active) | inactive | 3.94 µM (active) | 3.02 µM (active) | 3.39 µM (active) |  | 
C/C(=C\c1ccccc1)c1ccccc1 |  |  |  |  |  |  |  |  |  |  |  |  | 20.6 µM (active) | 37.2 µM (active)
